# In PubChem BioAssay (Tox21):
# Records with an inconclusive call do not appear. Calls of active or inactive are those of the source. Calls follow the shape of the dose curve; as a rule, active = well fitted inhibition curve with a large enough effect in the signal ratio in the repeat runs (not every such curve was filed as active); inconclusive = weak or mixed curves, or effect the other way; inactive = no such curve, though single readings can be large or run the other way; the % refers to the signal ratio.
# Target: Vitamin D3 receptor (Homo sapiens) (UniProt P11473)
# Experiment: qHTS assay to identify small molecule antagonists of the vitamin D receptor (VDR) signaling pathway (AID 743223)
# Settings: VDR-UAS-bla HEK293T, beta-lactamase FRET ratio, 16 h; series mostly up to 61 µM
# Source text: U.S. Tox21 Program National Center for Advancing Translational Sciences [NCATS] NIH Chemical Genomics Center [NCGC] U.S. Environmental Protection Agency [EPA] National Institutes of Environmental Health Sciences [NIEHS] National Toxicology Program [NTP] U.S. Food and Drug Administration [FDA] Tox21 Assay Overview: The vitamin D receptor (VDR), a member of nuclear hormone receptor superfamily, plays a critical role in calcium homeostasis and bone metabolism. It is also involved in cell differentiation and growth, and thrombogenicity.
# Tox21 Assay Protocol Summary: VDR-bla cells were dispensed at 2,000 cells/5 uL of assay medium per well into black wall/clear-bottom 1536-well plates using a Multidrop Combi (Thermo Fisher Scientific, Waltham, MA) dispenser. After the assay plates were incubated at a 37C and 5% CO2 for 4 h, 23 nL of compounds dissolved in DMSO, positive controls or DMSO only was transferred to the assay plate by a Pintool station (Kalypsys, San Diego, CA), followed by addition of 1 uL of 1alpha, 25-Dihydroxy Vitamin D3 (3 nM, final concentration in the wells) using a Bioraptr Flying Reagent Dispenser (FRD) workstation (Beckman Coulter, Indianapolis, IN). The plates were incubated at 37C and 5% CO2 for 16 h, and then 1 uL of LiveBLAzerTM B/G FRET substrate was added using a Bioraptr FRD. The plates were incubated at room temperature for 2 h and fluorescence intensity was measured by an Envision plate reader (PerkinElmer, Shelton, CT).
# Chain of Vitamin D3 receptor (Homo sapiens) (P11473 whole entry, looked up): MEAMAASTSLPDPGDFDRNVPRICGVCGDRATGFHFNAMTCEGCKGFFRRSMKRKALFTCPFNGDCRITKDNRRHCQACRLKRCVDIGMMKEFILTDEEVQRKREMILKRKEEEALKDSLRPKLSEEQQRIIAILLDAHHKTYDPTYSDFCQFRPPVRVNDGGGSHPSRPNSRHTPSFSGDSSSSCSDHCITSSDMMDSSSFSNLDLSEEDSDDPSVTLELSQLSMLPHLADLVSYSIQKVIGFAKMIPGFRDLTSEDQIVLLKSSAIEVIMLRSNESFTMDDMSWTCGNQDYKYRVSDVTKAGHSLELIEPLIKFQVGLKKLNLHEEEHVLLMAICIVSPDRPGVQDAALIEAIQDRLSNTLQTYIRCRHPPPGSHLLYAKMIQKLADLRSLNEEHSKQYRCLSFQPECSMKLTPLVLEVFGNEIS
row,Compound,outcome
1,Cc1cc(N)n(-c2ccccc2)n1,inactive
2,COC(=O)c1cc(Cl)ccc1[N+](=O)[O-],inactive
3,Cc1ccccc1CCO,inactive
4,COc1ccc(CN(CCN(C)C)c2ncccn2)cc1,inactive
5,CCCC1CCOC(C)S1 (stereo not given),inactive
6,CCC(CC)C(=O)O,inactive
7,COc1ccc(C(=O)c2ccc(C)cc2)c(O)c1,inactive
8,C[C@H]1C[C@H]2[C@@H]3CCC4=CC(=O)C=C[C@]4(C)[C@@]3(F)[C@@H](O)C[C@]2(C)[C@@]1(O)C(=O)COP(=O)(O)O,inactive
9,CC(C)NC(=O)c1ccccc1N,inactive
10,COc1ccc(/C=C/c2cc(OC)cc(=O)o2)cc1,inactive
11,OCCc1ccncc1,inactive
12,O=c1[nH]nc(-c2ccc([N+](=O)[O-])o2)o1,inactive
13,CNc1ccccc1,inactive
14,CC(C)(C)N,inactive
15,O=C(c1ccc(Cl)cc1)c1ccc(Cl)cc1,inactive
16,O=C(Nc1ccc2c(c1)Cc1ccccc1-2)C(F)(F)F,inactive
17,Nc1ccc(C(=O)Oc2ccccc2)c(O)c1,inactive
18,O=C(O)COCC(=O)O,inactive
19,O=[N+]([O-])c1ccccc1CCO,inactive
20,COC(=O)C(C)(C)C,inactive

row,Compound,outcome
1,CC(C)(C)NCC(O)COc1ccc(NC(=O)NC2CCCCC2)cc1 (stereo not given),inactive
2,CC[C@H](NC(C)C)[C@H](O)c1ccc(O)c2[nH]c(=O)ccc12,inactive
3,O=C(OCCOCCOCCOC(=O)c1ccccc1)c1ccccc1,inactive
4,CC(C)(C)c1cc(C=O)cc(C(C)(C)C)c1O,inactive
5,CC(=O)Nc1ccccc1O,inactive
6,Cc1ccc(S(=O)(=O)NC(=O)NC2CCCC2)cc1,inactive
7,CCCCOc1ccc(N)cc1,inactive
8,CCc1c(C)[nH]c2c1C(=O)C(CN1CCOCC1)CC2 (stereo not given),inactive
9,CCC1=C(C)CN(C(=O)NCCc2ccc(S(=O)(=O)NC(=O)NC3CCC(C)CC3)cc2)C1=O (stereo not given),inactive
10,C=C[Si](OCC)(OCC)OCC,inactive
11,CCCCOC(=O)C(C)Oc1ccc(Oc2ccc(C(F)(F)F)cn2)cc1 (stereo not given),inactive
12,COC(=O)Cc1cccc2ccccc12,inactive
13,C=CC(C)CCC=C(C)C (stereo not given),inactive
14,NC(=O)c1ccccc1C(N)=O,inactive
15,Clc1cc(Cl)c2c(c1)N=C1CCCCCN1C2,inactive
16,Oc1ccc(Oc2ccccc2)cc1,inactive
17,CC(=O)c1ccc(Cl)c(Cl)c1Cl,inactive
18,Cc1cc(SC2=C(O)C[C@@](CCc3ccc(N)cc3)(C(C)C)OC2=O)c(C(C)(C)C)cc1CO,inactive
19,CC(=O)CC/C=C(\C)CC/C=C(\C)CC/C=C(\C)CCC=C(C)C,inactive
20,CCOC(=O)CC(O)(CC(=O)OCC)C(=O)OCC,inactive
